According to the supplement of paper PMC8540655:

Tested on: Aedes aegypti larvae
Test: larval motility relative to same well at 0 h (fraction); higher = more motile (less active compound), active = 0.4 or less
Conditions: 10 µM
Procedure, shortened: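 Larvae (Aedes aegypti, hatched in pond salt solution with yeast at 25 °C and taken 18–24 h later) were plated at about 10 per 100 µL well. Compounds at 10 µM in 1% v/v DMSO were imaged with INVAPP at 0, 2 and 24 h, alongside solvent and larvicide controls on each plate. Reported relative motility is each well's score over its own starting score, as a median of three independent larval batches.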

Compound	larval motility (2 h)	larval motility (24 h)
CCc1c(OCC2CCC2)c2cc(F)ccc2[nH]c1=O	1.07 (inactive)	1.08 (inactive)
CCC(CC)[C@H](NC(C)=O)[C@@H]1[C@H](O)[C@@H](C(=O)O)C[C@H]1NC(=N)N	0.729 (inactive)	1.91 (inactive)
CC(C)(C)c1ccc(C(Cn2cccc(C(F)(F)F)c2=O)NC2Cc3ccccc3C2)cc1 (centres undefined)	0.686 (inactive)	0.846 (inactive)
OB1OCc2c1ccc(Cl)c2F	0.987 (inactive)	1.19 (inactive)
CCc1cc(O)c(Oc2cccnc2N)cc1F	1.72 (inactive)	1.42 (inactive)
COc1cc(C2C3=C(CC(C)(C)CC3=O)Nc3ccccc3N2C(C)=O)ccc1OCc1ccccc1 (centres undefined)	0.542 (inactive)	0.617 (inactive)
O=C(c1ccc(F)cc1)N1CCN2C(=O)c3ccccc3C12c1ccccc1 (centres undefined)	1.12 (inactive)	0.984 (inactive)
Nc1nc(F)nc2c1ncn2[C@H]1O[C@@H](CO)[C@H](O)[C@@H]1O	0.949 (inactive)	0.854 (inactive)
NNC(=O)c1ccncc1	0.924 (inactive)	0.744 (inactive)
NC(=O)c1c(N)sc2c1CCCCC2	0.947 (inactive)	1.32 (inactive)
Cc1oncc1C(=O)Nc1ccc(C(F)(F)F)cc1	0.743 (inactive)	0.744 (inactive)
NC(=O)c1cnc2ccc(S(=O)(=O)c3ccccc3)cc2c1Nc1ccc(O)cc1	1.25 (inactive)	1.01 (inactive)
NCCCc1ccccc1C(=O)Nc1ncc([N+](=O)O)s1	0.869 (inactive)	0.646 (inactive)
NC(=O)[C@@H]1CC[C@@H]2CN1C(=O)N2OS(=O)(=O)O	1.06 (inactive)	1.3 (inactive)
COc1ccc(-n2cnc3cc(NCc4ccco4)ccc32)cc1	0.835 (inactive)	1.63 (inactive)
Cc1c(N)cccc1Cn1ccc(OCCc2cccs2)cc1=O	0.953 (inactive)	0.875 (inactive)

Compound	larval motility (2 h)	larval motility (24 h)
Cc1[nH]c2ccccc2c1CC(=O)N[C@@H](Cc1ccccc1)C(=O)N(C)c1ccccc1	0.963 (inactive)	1.03 (inactive)
CCOc1noc2cc(OCCC3CCN(c4ccc(C)nn4)CC3)ccc12	0.793 (inactive)	1.06 (inactive)
O=C(CSc1nnc(Br)n1-c1ccc(C2CC2)c2ccccc12)Nc1ccc(C(=O)O)cc1Cl	0.815 (inactive)	0.894 (inactive)
CCC(C)NCC(O)Cn1c2ccc(Cl)cc2c2cc(Cl)ccc21 (centres undefined)	0.799 (inactive)	1 (inactive)
COc1ccc(C)cc1NC(=O)c1ccc(S(=O)(=O)N2CCCCC2)cc1	1.12 (inactive)	1.26 (inactive)
CN(C)CC(=O)Nc1ccc2[nH]c(=O)c3ccccc3c2c1	0.338 (active)	0.463 (inactive)
CC(=N)N1CC[C@H](SC2=C(C(=O)O)N3C(=O)[C@@H]([C@@H](C)O)[C@H]3C2)C1	1.05 (inactive)	0.809 (inactive)
CCCCCOc1ccc(/C=C2\Oc3c(ccc(O)c3O)C2=O)c(O)c1	0.621 (inactive)	1.4 (inactive)
O=S(=O)(Nc1ccc(-n2cccc2)cc1)c1ccc(Cl)c(Cl)c1	1.06 (inactive)	0.808 (inactive)
O=c1cc(Nc2ccc3ccccc3c2)[nH]c(=O)[nH]1	0.528 (inactive)	0.778 (inactive)
O=C(Nc1nnc(-c2ccccc2)o1)c1ccc(F)cc1	0.832 (inactive)	0.868 (inactive)
C[C@H](Cn1cnc2c(N)ncnc21)OCP(=O)(O)O	1.31 (inactive)	1.07 (inactive)
CC(C)(C)c1ccc(OCCn2nc(C(=O)O)c3ccccc3c2=O)cc1	2.82 (inactive)	3.46 (inactive)
Cc1cc(C)n(O)c(=O)c1	0.846 (inactive)	0.863 (inactive)
CCOC(=O)/C=C/[C@H](C[C@@H]1CCNC1=O)NC(=O)[C@@H](CC(=O)[C@@H](NC(=O)c1cc(C)on1)C(C)C)Cc1ccc(F)cc1	1.26 (inactive)	1.09 (inactive)
COc1ccc(C2=CC(c3c(F)cccc3Cl)n3ncnc3N2)cc1 (centres undefined)	0.637 (inactive)	0.619 (inactive)
